Hits are enriched below; roughly 4.2% of the tested compounds scored in any of these assays.
Mito fusion yeast: mitochondrial division inhibition or fusion activation | Potency, µM (series often up to 46.1 µM), inactives show at the highest dose growth rescue (activation), actives largely listed as activators | S. cerevisiae fusion-defective mutant growth rescue, CellTiterGlo 48 h | AID 485298 | actives 0.23% (n = 320,000); note: % of control where 0% means no effect; nearly all actives have a fitted effect of over 45% in size
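Compounds are tested for their ability to restore growth of mitochondrial fusion-defective yeast strains at non-permissive 37C in YPEG medium over 48 hours. Viability is quantified by luciferase luminescence.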
SW480 rereplic: induces DNA re-replication in SW480 colon adenocarcinoma cells | SW480 DNA re-replication, Hoechst DNA content imaging, 48 h | actives 1.8% (n = 340,000) | Potency, µM (top dose mostly 46.1 µM), for the others: at the highest dose re-replication activation, most hits filed as activators; note: % of control where 0% means no effect; nearly all actives have a fitted effect of over 55% in size
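Cells (250 per well) received 23 nL compound or DMSO by pin tool and were kept 48 hr at 37 C, 5% CO2. Nuclei were then stained with Hoechst for 40 min and scanned for DNA content.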
AT treatment: potential ataxia-telangiectasia treatment; AID 485349; F2112 A-T fibroblasts, KAP-1 phosphorylation AlphaLISA; neocarzinostatin DNA damage 30 min before lysis; actives 0.19% (n = 320,000); Potency, µM (series often up to 57.5 µM), for the others: top-dose activation, usual class: activators; note: % of control where 0% means no effect; nearly all actives have a fitted effect of over 45% in size
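hTERT-immortalized A-T patient fibroblasts (F2112), 500 cells/well in OPTI-MEM, 1% FBS, got compounds for 60 min, then NCS for 30 min at 37C. Lysates were then assayed for phospho-KAP-1 by AlphaLISA (anti-pKAP1 donor, anti-KAP1 acceptor beads), 6 hr at 25C.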
MCF10A rereplic: induces DNA re-replication in MCF 10a normal breast cells | MCF 10A DNA re-replication, Hoechst nuclear intensity, 48 h | Potency, µM (top dose mostly 46.1 µM), for the others: at the top dose activity, positive = re-replication, hits mostly activators | actives 2.9% (n = 350,000) | AID 624296; note: % of control where 0% means no effect; nearly all actives have a fitted effect of over 50% in size
Integrin act MD: activators of alpha7 integrin expression for muscular dystrophy; alpha7betagal myoblasts, beta-gal FDG fluorescence, 48 h; Potency, µM (series often up to 38.3 µM), inactives show at the highest dose activation, actives largely listed as activators; AID 624291; actives 0.064% (n = 350,000);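 note: 100% = response of the positive control SU9516; nearly all actives have a fitted effect of over 60% in size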
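alpha7betagal+/- myoblasts (passage 13, 250/well) treated 48 h at 37C with compounds at 1:260 dilution of DMSO stock. Lysed, then beta-galactosidase activity read as FDG fluorescence (ex 480/em 540) after 30 min, with pre-read for autofluorescence.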
An asterisk follows results filed as active; ? = inconclusive; / = no result given; ! = not confirmed by another sample; [ ] = another dose, or the depositor's remark. Calls come from the whole dose curve; as a rule, active = well fitted activation curve with a large enough effect; inconclusive = small, poorly fitted or top-dose-only effect; inactive = no such curve, though single readings can be large or run the other way. Potency is the fitted concentration of half-maximal effect.

SMILES | Mito fusion yeast | SW480 rereplic | AT treatment | MCF10A rereplic | Integrin act MD
O=[N+]([O-])c1ccc(-n2cc(-c3ccccc3)nn2)cc1 | -13% | 2% | -4% | 0% | -7%
CCOc1cc(S(=O)(=O)NCC2CCCO2)ccc1F (stereo not drawn) | -2% | ? | 1% | -6% | -24%
N/C(=N\OC(=O)c1ccc(Cl)c([N+](=O)[O-])c1)c1ccccn1 | 1% | ? | -3% | 21µM* | 0%
Clc1ccc(-c2nnc(-c3cccc4ccccc34)o2)cc1Cl | 4% | -11% | 16µM* | 0% | 14%
O=c1ccn(C2OC(COP(=O)(O)OC3C(CO)OC(n4ccc(=O)[nH]c4=O)C3O)C(O)C2O)c(=O)[nH]1 (stereo not drawn) | / | -1% | / | 4% | /
CCn1c2ccccc2c2cc(/C=N/n3c(-c4cc(C)[nH]n4)n[nH]c3=S)ccc21 | 4% | -32% | -11% | 8.2µM* | 41%
Cc1ccccc1NC(=O)CNC(=O)N1CC(=O)Nc2ccccc21 | / | / | / | / | 1%
COc1cc(C=O)ccc1OCc1ccncc1 | 12% | -16% | -7% | -6% | ?
O=C(COC(=O)C1=Cc2ccccc2OC1)NCc1ccc(F)cc1 | / | ? | / | -11% | 2%
Cc1ccc(C)c(N2CCN(S(=O)(=O)c3c(C)noc3C)CC2)c1 | ? | -5% | 12% | 4% | -18%
CC1C(c2ccccc2)N(C)C(c2ccccc2)CC1(O)c1ccccc1 (stereo not drawn) | 5% | 12% | 10µM* | ? | -29%
Cn1c(-c2c(N)n(-c3ccccc3)c3nc4ccccc4nc23)nc2ccccc21 | ? | 15µM* | 34% | 8.2µM* | -5%
CC(SCC(=O)Nc1ccccc1)c1nc2ccccc2c(=O)[nH]1 (stereo not drawn) | 0% | -12% | 3% | ? | -3%
Cc1ccc(C(=O)c2sc3c(c2N)c(=O)[nH]c(=O)n3CCc2ccccc2)cc1 | -3% | ? | 9% | 9.2µM* | 17%
O=C(N/N=C/c1ccc(O)c2ncccc12)c1cccc(Br)c1 | -1% | ? | -2% | 18µM* | -28%
C=CCn1c(C)cc(C2=NNC(=Nc3ccc(C)cc3)SC2)c1C | 0% | -4% | -3% | 8% | -38%
CC(=O)Nc1c(Cl)c(Cl)c2c(c1Cl)Cc1cc(Cl)ccc1-2 | / | 0% | / | 1% | -4%
COc1ccc(C(=O)C=Cc2ccc(OCc3ccccc3)c(OC)c2)cc1OC | / | / | / | / | -26%
NC(=O)c1c(NC(=O)c2c(F)cccc2F)sc2c1CCN(Cc1ccccc1)C2 | 6% | 13% | 15% | 26µM* | 13%
CCNc1nc(Sc2ccc(C)cc2)cc(C(F)(F)F)n1 | 3% | ? | 32µM* | ? | 0%
COc1cccc(CNC(=O)CCCSc2ccccc2)c1 | -3% | -1% | -1% | 7% | 2%
O=C(Nc1nnc(-c2ccc(F)cc2)o1)c1ccc(S(=O)(=O)N2CCOCC2)cc1 | 2% | 10µM* | 5% | 8% | -33%
CCOc1ccc(NS(=O)(=O)c2ccc(OCC)c3ncccc23)cc1 | 3% | 21µM* | 3% | ? | -26%
CCCCOc1ccc(CONS(=O)(=O)c2ccc(NC(C)=O)cc2)cc1Cl | 7% | -1% | -5% | 21µM* | -27%
O=C(Nc1ccccn1)c1cc2cc([N+](=O)[O-])ccc2s1 | 2% | 18% | 4% | -2% | -4%
SMILES | Mito fusion yeast | SW480 rereplic | AT treatment | MCF10A rereplic | Integrin act MD
O=C(Nc1ccccc1N1CCOCC1)c1ccc([N+](=O)[O-])o1 | -1% | ? | -7% | 6% | -46%
COc1ccc(-c2cc(C(F)(F)F)c(C#N)c(=O)[nH]2)cc1 | 7% | 18% | 8% | 18µM* | -22%
CC(=NO)c1ccc2c(c1)C(=NO)c1ccccc1-2 | / | -8% | / | -7% | 21%
CCCC1=NN2C(=N)/C(=C\c3cc(C)n(Cc4ccccc4)c3C)C(=O)N=C2S1 | -3% | -4% | -3% | 23µM* | 13%
CN(C)c1ccc(/C=N/NC(=O)Cn2nnc3ccccc32)cc1 | -1% | -11% | -18% | -2% | -13%
C=CCOc1cccc(/C=C/c2nc3ccccc3c(=O)[nH]2)c1 | 5% | ? | 5% | 29% | -29%
O=C(N/N=C/c1cc2c3c(c1O)CCCN3CCC2)c1ccccc1O | ? | 9.2µM* | -8% | 13µM* | -13%
CCC(=O)c1cn(CC(=O)Nc2ccc(F)cc2)c2ccccc12 | / | / | / | / | -9%
CN1CCCN(S(=O)(=O)c2ccccc2)c2nc3ccccc3nc21 | 11% | 19% | 13% | ? | 14%
CN1CCN(C(=O)C[C@@H]2C[C@H]3c4cc(NC(=O)c5cccnc5)ccc4O[C@H]3[C@H](CO)O2)CC1 | / | / | / | / | 8%
COc1ccccc1Cn1c(=O)c2ccccc2n2c(Sc3ncnc4sccc34)nnc12 | -14% | 21µM* | -6% | 18µM* | -64%
O=C(Nc1cccc(S(=O)(=O)N2CCCCC2)c1)c1ccc([N+](=O)[O-])o1 | 9% | 6.5µM* | 29% | 16µM* | -46%
CCN1C=C(C(=O)OC)C(c2cccc(OC)c2OC)C(C(=O)OC)=C1 | -10% | 16µM* | 29% | ? | 11%
CCN1CCC(CN2CCNC2=S)CC1 | / | 16µM* | / | -14% | -7%
O=C(C1CCCN(S(=O)(=O)c2ccccc2)C1)N1CCCCCC1 (stereo not drawn) | 29% | 0.52µM*! | 1% | 29% | 6%
O=C(/C=C/c1cccc([N+](=O)[O-])c1)n1cnc2ccccc21 | -8% | 5.8µM* | 8% | 3.7µM* | -12%
Cc1cccc(C)c1OCC(=O)Nc1ccc2c(c1)OCCO2 | 0% | 80% | 9% | 15µM* | ?
NC(=O)c1ccccc1NC(=O)NC1CCCCC1 | -2% | 4% | 1% | 8% | 8%
COc1ccc2nc(C)cc(N/N=C/c3ccccc3)c2c1 | -1% | 16µM* | -7% | 23µM* | -54%
CCOC(=O)c1c(CSc2nc(C)cc(C)c2C#N)n(C)c2cc(Br)c(OC(C)=O)cc12 | 4% | 1% | 0% | 5% | -14%
CCN1CCN(c2ccc(S(=O)(=O)N3CCCCC3)cc2NC(=O)COc2ccc(Cl)c(C)c2)CC1 | -8% | 16µM* | 7% | 1% | -4%
CC(Oc1ccc(Cl)cc1)C(=O)NNC(=S)NC(=O)c1ccco1 (stereo not drawn) | -23% | 2% | -3% | ? | 7%
Cc1cc(C)cc(NC(=O)CSc2nnc(-c3ccccc3)n2N)c1 | 0.63µM* | -5% | 14% | 0% | 1%
Fc1ccccc1NC(=S)N/N=C/c1ccccc1Br | -7% | 18µM* | 5% | ? | 16%

Compound activity (PubChem)
